Measured values taken from the supplement of paper PMC9262897, “Low-cost anti-mycobacterial drug discovery using engineered E. coli” (Nature Communications, 2022).
Where a name gives a salt, the structure may show the parent alone. ± gives the standard deviation of the averaged measurements.

Columns and labels:
Experiment in all cases: growth (OD600 after 10 h); higher = more growth (less inhibition)
[1] = test system: E. coli TESEC Alr+ wild-type control; settings: compound 0.1 mM; raw OD600 reference: median of DMSO wells 0.241, cell-free background 0.041
Protocol: (§1)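 TESEC Mtb Alr E. coli, or the Alr+ wild-type control, in 384-well plates with Prestwick library compounds at 0.1 mM and 1% DMSO, across arabinose induction levels of 1E3 to 1E7 nM. Growth is read as OD600 after 10 h at 37 °C in triplicate biological replicates.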

[2] = test system: E. coli TESEC Mtb Alr; settings: compound 0.1 mM
Protocol: as §1

[3] = test system: E. coli TESEC Mtb Asd; settings: compound 0.1 mM
Protocol: (§2)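 TESEC E. coli strains in which the native enzyme is deleted and replaced by arabinose-inducible Mtb Asd, DapB, CysH or TrpD, each grown in its selective medium. Strains were screened against the Prestwick library at 0.1 mM and 1% DMSO in 384-well format at low and high arabinose induction. Growth is read as OD600 after 10 h in triplicate.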

[4] = test system: E. coli TESEC Mtb DapB; settings: compound 0.1 mM
Protocol: as §2

[5] = test system: E. coli TESEC Alr+ wild-type control; settings: compound 0.1 mM; raw OD600 reference: median of DMSO wells 0.49, cell-free background 0.052
Protocol: (§3)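 TESEC Mtb Alr E. coli (ΔaraC ΔtolC ΔentC Δalr ΔdadX, arabinose-inducible Mtb Alr) or the Alr+ wild-type control strain, grown in defined M9-fructose medium without D-alanine in 96-well plates with Prestwick library compounds at 0.1 mM and 1% DMSO. Low Alr induction is 0.1 µM arabinose and high induction is 10 mM arabinose.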

[6] = test system: E. coli TESEC Mtb Alr; settings: compound 0.1 mM; remark: listed apart in the source
Protocol: as §3

[7] = arabinose 1000 nM, raw OD600 reference: median of DMSO wells 0.294, cell-free background 0.041
[8] = arabinose 10000 nM, raw OD600 reference: median of DMSO wells 0.264, cell-free background 0.041
[9] = arabinose 100000 nM, raw OD600 reference: median of DMSO wells 0.201, cell-free background 0.041
[10] = arabinose 1000000 nM, raw OD600 reference: median of DMSO wells 0.193, cell-free background 0.041
[11] = arabinose 10000000 nM, raw OD600 reference: median of DMSO wells 0.146, cell-free background 0.041
[12] = arabinose induction (level): High, raw OD600 reference: median of DMSO wells 0.331, cell-free background 0.041
[13] = arabinose induction (level): Low, raw OD600 reference: median of DMSO wells 0.417, cell-free background 0.041
[14] = arabinose induction (level): High, raw OD600 reference: median of DMSO wells […], cell-free background 0.041
[15] = arabinose induction (level): Low, raw OD600 reference: median of DMSO wells 0.227, cell-free background 0.041
[16] = arabinose 100 nM, raw OD600 reference: median of DMSO wells 0.413, cell-free background 0.052
[17] = arabinose 10000000 nM, raw OD600 reference: median of DMSO wells […], cell-free background 0.052

Structure (SMILES)	growth [1]	growth [2, 7]	growth [2, 8]	growth [2, 9]	growth [2, 10]	growth [2, 11]	growth [3, 12]	growth [3, 13]	growth [4, 14]	growth [4, 15]	growth [5]	growth [6, 16]	growth [6, 17]
O=C(O)/C=C/c1ccc(Cn2ccnc2)cc1 [Ozagrel hydrochloride]	0.229 ± 0.006	0.268 ± 0.019	0.263 ± 0.0041	0.197 ± 0.025	0.179 ± 0.0082	0.143 ± 0.0023	0.248 ± 0.03	0.422 ± 0.035	0.176 ± 0.0061	0.207 ± 0.023	0.482 ± 0.076	0.397 ± 0.017	0.372 ± 0.014
Clc1ccc(C(Cn2ccnc2)OCc2c(Cl)cccc2Cl)c(Cl)c1 (configuration not stated) [Isoconazole]	0.0482 ± 0.00036	0.0445 ± 0.0043	0.247 ± 0.037	0.0465 ± 0.0023	0.105 ± 0.12	0.0545 ± 0.0038	0.152 ± 0.079	0.0562 ± 0.006	0.0672 ± 0.015	0.0666 ± 0.02	0.0722 ± 0.023	0.0651 ± 0.02	0.104 ± 0.075
C/C(=C(\CCOP(=O)(O)O)SC(=O)c1ccccc1)N(C=O)Cc1cnc(C)nc1N [Benfotiamine]	0.2481 ± 0.0011	0.317 ± 0.014	0.257 ± 0.0029	0.205 ± 0.019	0.186 ± 0.006	0.141 ± 0.0056	0.352 ± 0.068	0.41 ± 0.11	0.188 ± 0.0089	0.224 ± 0.032	0.502 ± 0.11	0.404 ± 0.0067	0.359 ± 0.0094
NS(=O)(=O)Cc1noc2ccccc12 [Zonisamide]	0.252 ± 0.013	0.301 ± 0.012	0.2543 ± 0.0014	0.203 ± 0.0022	0.19 ± 0.0041	0.139 ± 0.0077	0.296 ± 0.019	0.389 ± 0.02	0.201 ± 0.0092	0.234 ± 0.012	0.453 ± 0.018	0.406 ± 0.0079	0.353 ± 0.018
NC(=O)N1c2ccccc2C=Cc2ccccc21 [Carbamazepine]	0.241 ± 0.0068	0.281 ± 0.0037	0.239 ± 0.0011	0.182 ± 0.032	0.173 ± 0.0066	0.142 ± 0.00057	0.36 ± 0.013	0.35 ± 0.059	0.194 ± 0.018	0.237 ± 0.046	0.491 ± 0.0058	0.405 ± 0.0088	0.272 ± 0.12
Oc1c(Cl)cc(Cl)c2cccnc12 [Chloroxine]	0.044 ± 0.00076	0.0429 ± 0.00083	0.0409 ± 0.00069	0.0435 ± 0.00076	0.0415 ± 0.00061	0.0495 ± 0.00057	0.0595 ± 0.0028	0.154 ± 0.05	0.0813 ± 0.015	0.117 ± 0.069	0.0623 ± 0.0012	0.0554 ± 0.0075	0.0726 ± 0.013
C#C[C@]1(O)CC[C@H]2[C@@H]3CCC4=Cc5oncc5C[C@]4(C)[C@H]3CC[C@@]21C [Danazol]	0.154 ± 0.027	0.168 ± 0.026	0.174 ± 0.022	0.152 ± 0.012	0.125 ± 0.0017	0.152 ± 0.0057	0.295 ± 0.075	0.277 ± 0.022	0.169 ± 0.0079	0.176 ± 0.0079	0.46 ± 0.05	0.4015 ± 0.0024	0.309 ± 0.026
CC(=O)[C@H]1CC[C@H]2[C@@H]3C[C@H](C)C4=CC(=O)CC[C@]4(C)[C@H]3[C@@H](O)C[C@]12C [Medrysone]	0.122 ± 0.0039	0.162 ± 0.0096	0.2463 ± 0.002	0.1231 ± 0.00055	0.112 ± 0.003	0.138 ± 0.0029	0.217 ± 0.02	0.385 ± 0.041	0.179 ± 0.018	0.18 ± 0.0064	0.457 ± 0.067	0.399 ± 0.0044	0.213 ± 0.018
Cc1ccc(C(=O)c2ccc(CC(=O)O)n2C)cc1 [Tolmetin sodium salt dihydrate]	0.234 ± 0.0061	0.281 ± 0.014	0.253 ± 0.0051	0.169 ± 0.011	0.184 ± 0.0077	0.1348 ± 0.00087	0.432 ± 0.032	0.3668 ± 0.0019	0.197 ± 0.024	0.223 ± 0.028	0.518 ± 0.05	0.387 ± 0.018	0.337 ± 0.0088
O=C1C(=O)c2ccccc2C(O)=C1C1CCC(c2ccc(Cl)cc2)CC1 (configuration not stated) [Atovaquone]	0.171 ± 0.0064	0.2 ± 0.0057	0.182 ± 0.015	0.151 ± 0.015	0.105 ± 0.0069	0.133 ± 0.0044	0.271 ± 0.12	0.23 ± 0.017	0.199 ± 0.009	0.204 ± 0.015	0.545 ± 0.044	0.442 ± 0.023	0.231 ± 0.025
O=C(Nc1ccc([N+](=O)[O-])cc1Cl)c1cc(Cl)ccc1O [Niclosamide]	0.0431 ± 0.00067	0.0406 ± 0.001	0.0492 ± 0.0021	0.0408 ± 0.0001	0.03973 ± 0.00035	0.0404 ± 0.00042	0.0715 ± 0.017	0.225 ± 0.037	0.174 ± 0.012	0.193 ± 0.043	0.053 ± 0.003	0.0618 ± 0.0064	0.0616 ± 0.00076
CC(=O)O[C@]1(C(C)=O)CC[C@H]2[C@@H]3C=C(C)C4=CC(=O)CC[C@]4(C)[C@H]3CC[C@@]21C [Megestrol acetate]	0.206 ± 0.022	0.285 ± 0.024	0.266 ± 0.013	0.16 ± 0.003	0.164 ± 0.0052	0.163 ± 0.016	0.441 ± 0.041	0.46 ± 0.026	0.2058 ± 0.0013	0.248 ± 0.034	0.212 ± 0.22	0.291 ± 0.12	0.302 ± 0.041
CC(C)NC(=N)NC(=N)Nc1ccc(Cl)cc1 [Proguanil hydrochloride]	0.216 ± 0.0044	0.261 ± 0.006	0.275 ± 0.0087	0.176 ± 0.013	0.143 ± 0.0015	0.142 ± 0.0028	0.216 ± 0.048	0.31 ± 0.068	0.207 ± 0.03	0.244 ± 0.016	0.475 ± 0.012	0.422 ± 0.009	0.345 ± 0.019
C[C@]12CC[C@@H]3c4ccc(OS(=O)(=O)O)cc4CC[C@H]3[C@@H]1CCC2=O [Estropipate]	0.229 ± 0.0082	0.277 ± 0.011	0.251 ± 0.0064	0.177 ± 0.011	0.151 ± 0.011	0.127 ± 0.0018	0.301 ± 0.023	0.413 ± 0.039	0.194 ± 0.016	0.195 ± 0.013	0.534 ± 0.11	0.41 ± 0.0049	0.267 ± 0.0063
